Measured values: PubChem BioAssay AID1159580 (chemical genetic matrix, 2015)
Hit rate of the full screen: of about 5,500 compounds, about 2,000 (36%) were called active. About 18% were inconclusive and are not listed. No stated cut-off is given here; in the data, active means normalized growth mostly below about 0.91 (no sharp cut-off); inconclusive means no clear call, values can overlap the other calls; inactive means mostly above about 0.92. This is one part of the list.

Assay: chemical genetic growth profiling, strain panel (AID 1159580);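 further: tested at 20 µM; growth read once vehicle control cultures reached saturation at 30 °C; 1 = growth at the plate median or of vehicle wells; lower values mean less growth of the strain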
Conditions: S. cerevisiae deletion strains, growth OD

Measured: normalized growth

O=c1oc2cc(O)ccc2s1
inactive: locus YAL013W, strain DEP1, hits give low values 0.999 | locus YAL021C, strain ccr4, hits give low values 1.06 | locus YAL026C, strain drs2, hits give low values 1 | locus YAL030W, strain snc1, hits give low values 0.995 | locus YBL061C, strain skt5, hits give low values 1.01 | locus YBR009C, strain hhf1, hits give low values 0.972 | locus YBR021W, strain FUR4, hits give low values 1.03 | locus YBR023C, strain chs3, hits give low values 1.01 | locus YBR171W, strain sec66, hits give low values 1.02 | locus YBR229C, strain ROT2, hits give low values 0.966 | locus YBR231C, strain swc5, hits give low values 0.965 | locus YBR279W, strain paf1, hits give low values 0.999 | locus YCL011C, strain gbp2, hits give low values 0.988 | locus YCL016C, strain dcc1, hits give low values 0.993 | locus YCL061C, strain MRC1, hits give low values 0.997 | locus YCL069W, strain vba3, hits give low values 1.01 | locus YCR088W, strain abp1, hits give low values 1.01 | locus YDL005C, strain med2, hits give low values 1.04 | locus YDL035C, strain GPR1, hits give low values 0.945 | locus YDL040C, strain nat1, hits give low values 1 | locus YDL074C, strain BRE1, hits give low values 0.962 | locus YDL101C, strain DUN1, hits give low values 0.967 | locus YDL134C, strain PPH21, hits give low values 0.972 | locus YDL185W, strain tfp1, hits give low values 0.955 | locus YDL192W, strain arf1, hits give low values 0.954 | locus YDR001C, strain nth1, hits give low values 1.01 | locus YDR069C, strain doa4, hits give low values 0.998 | locus YDR137W, strain rgp1, hits give low values 1.02 | locus YDR150W, strain NUM1, hits give low values 0.993 | locus YDR159W, strain sac3, hits give low values 0.941 | locus YDR162C, strain NBP2, hits give low values 0.968 | locus YDR195W, strain ref2 1.12 | locus YDR297W, strain sur2, hits give low values 1.01 | locus YDR334W, strain swr1, hits give low values 1.01 | locus YDR335W, strain msn5, hits give low values 0.99 | locus YDR388W, hits give low values 0.947 | locus YDR392W, strain spt3, hits give low values 0.953 | locus YDR502C, strain sam2, hits give low values 0.934 | locus YEL003W, strain gim4, hits give low values 0.999 | locus YEL037C, strain rad23, hits give low values 0.998 | locus YEL061C, strain CIN8 (second series), hits give low values 1.01 | locus YEL061C, strain CIN8, hits give low values 0.98 | locus YER015W, strain faa2, hits give low values 0.975 | locus YER016W, strain bim1, hits give low values 0.989 | locus YER110C, hits give low values 0.968 | locus YER111C, strain swi4, hits give low values 0.996 | locus YER155C, strain BEM2 (second series), hits give low values 0.988 | locus YER155C, strain BEM2, hits give low values 0.973 | locus YER167W, strain BCK2, hits give low values 0.965 | locus YFR010W, strain ubp6, hits give low values 0.978 | locus YGL078C, strain dbp3, hits give low values 0.96 | locus YGL086W, strain mad1, hits give low values 0.932 | locus YGL167C, strain pmr1, hits give low values 1.02 | locus YGL173C, strain kem1, hits give low values 0.967 | locus YGL227W, strain vid30, hits give low values 1 | locus YGL240W, strain doc1, hits give low values 0.967 | locus YGL248W, strain PDE1, hits give low values 0.985 | locus YGL253W, strain hxk2, hits give low values 1 | locus YGR078C, strain PAC10, hits give low values 0.969 | locus YGR135W, strain pre9, hits give low values 0.898 | locus YGR229C, strain SMI1, hits give low values 0.965 | locus YGR252W, strain gcn5, hits give low values 0.956 | locus YHR013C, strain ard1, hits give low values 1.1 | locus YHR027C, strain rpn1, hits give low values 0.998 | locus YHR030C, strain SLT2, hits give low values 0.983 | locus YHR079C, strain IRE1 (second series), hits give low values 0.942 | locus YHR094C, strain hxt1, hits give low values 0.966 | locus YHR129C, strain ARP1, hits give low values 0.966 | locus YHR142W, strain chs7, hits give low values 1.04 | locus YHR200W, strain rpn10, hits give low values 0.927 | locus YIL066C, strain RNR3, hits give low values 0.946 | locus YIL073C, strain SPO22, hits give low values 0.996 | locus YIL125W, strain kgd1, hits give low values 0.982 | locus YIR030C, strain dcg1, hits give low values 0.962 | locus YJL092W, strain hpr5, hits give low values 0.988 | locus YJL095W, strain BCK1 (second series), hits give low values 1.02 | locus YJL095W, strain BCK1, hits give low values 0.933 | locus YJL115W, strain asf1, hits give low values 1.03 | locus YJL129C, strain trk1, hits give low values 1.03 | locus YJL134W, strain LCB3, hits give low values 0.976 | locus YJL154C, strain vps35, hits give low values 1.02 | locus YJL164C, strain tpk1, hits give low values 1.01 | locus YJL166W, strain qcr8, hits give low values 0.99 | locus YJL168C, strain set2, hits give low values 0.961 | locus YJL187C, strain SWE1 (second series), hits give low values 0.952 | locus YJL187C, strain SWE1, hits give low values 1
active: locus YCL029C, strain bik1, hits give low values 0.899 | locus YDR101C, strain arx1, hits give low values 0.899 | locus YDR318W, strain mcm21, hits give low values 0.911
